# Test results published in PubChem BioAssay (NCATS).
# Several values for one entry are separate records, joined by “and”; a condition that tells them apart may be missing. Identical values can stand only once. A number with no mark means an inactive call. Inconclusive results are not listed. Some structures have more than one record in an assay (separate samples or runs), and their calls can disagree. Activity calls are given as the source filed them. Unless noted, the call rests on the fitted dose curve; in most records, active means well fitted curve in the direction sought with a large enough effect; inconclusive means small, poorly fitted or top-dose-only effect, or another doubt; inactive means no such curve, though single readings can be large; an effect the other way counts as inactive or inconclusive.
# Tests used:
# [1] = qHTS assay to identify inhibitors of the type 1 interferon - major histocompatibility complex class I in skeletal muscle: Counter screen cell viability and HiBit confirmation (AID 1347412); details: iHSKM muscle cells + IFN-b, HiBiT or CellTiter-Glo, 24 h; for activity change, negative = inhibition: at 45.9 µM (top of the series); further: potency means the concentration at half of the fitted maximal effect; on activity change, negative = inhibition: on the % scale 0 is the no-effect control and ±100 the full control effect; on all read-outs here: nearly all actives have a fitted effect of over 60% in size
# Method in brief: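 Human myoblast knock-in line, 4.0 ng/ml IFN-beta stimulation, 24 h compound treatment. Endpoints: HiBiT lytic luminescence (HLA-B level) and CellTiter Glo (ATP). Dosing 12 concentrations, 3-fold steps, 46 uM highest final.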
# [2] = Drug repurposing screens with cells derived from glioblastoma tumor samples (AID 1345199); details: GBM patient neurospheres viability, ATP luminescence, 48 h; further: nearly all actives have a fitted effect of over 40% in size; further: potency means the concentration at half of the fitted maximal effect; on activity, negative = cell killing: on the % scale 0 is the no-effect control and ±100 the full control effect
# Method in brief: (§1)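 Four patient lines of CD133+ GBM neurospheres were screened at several concentrations; hits were retested in those lines plus three slower-growing GBM lines, using 48-hour treatment and ATP-based viability.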
# astro = experiment: as above; details: viability, ATP luminescence, 48 h; series mostly up to 45.9 µM
# Method in brief: as §1
# [3] = qHTS assay for small molecule activators of the human pregnane X receptor (PXR) signaling pathway (AID 720659; call rule not given here; further: 0% is about no effect); details: DPX-2 HepG2 CYP3A4-luciferase, 24 h; series mostly up to 92.3 µM
# [4] = biological target: Nuclear receptor subfamily 1 group I member 2 (Rattus norvegicus) (UniProt Q9R1A7); experiment: qHTS assay for small molecule activators of the rat pregnane X receptor (rPXR) signaling pathway (AID 651751; call rule not given here; further: 0% is about no effect); details: rPXR reporter cells, luciferase (One-Glo), 24 h
# JEG-3 = experiment: Primary qHTS to identify gynecologic anti-cancer compounds using libraries of approved drugs and bioactive compounds (AID 1345084); details: Gynecologic cancer cell panel viability, ATPlite luminescence, 48 h; series mostly up to 57.5 µM; further: nearly all actives have a fitted effect of over 55% in size; further: potency means the concentration at half of the fitted maximal effect
# Method in brief: (§2)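 Cells, 1,000 per well, plated 16 h, then exposed 48 h at 37 C to compounds. Viability by ATPlite luminescence after 15 min at room temperature.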
# OV90 = experiment: as above; details: Gynecologic cancer cell panel viability, ATPlite luminescence, 48 h; series mostly up to 57.5 µM
# Method in brief: as §2
# PA-1 = experiment: as above; details: Gynecologic cancer cell panel viability, ATPlite luminescence, 48 h; series mostly up to 57.5 µM
# Method in brief: as §2
# [5] = at 45.9 µM (top of the series), tumour line B
# [6] = at 45.9 µM (top of the series), tumour line D
# [7] = at 46 µM (top of the series), tumour line A
# [8] = at 46.1 µM (top of the series), tumour line C
# Chain of Nuclear receptor subfamily 1 group I member 2 (Rattus norvegicus) (Q9R1A7 whole entry, looked up): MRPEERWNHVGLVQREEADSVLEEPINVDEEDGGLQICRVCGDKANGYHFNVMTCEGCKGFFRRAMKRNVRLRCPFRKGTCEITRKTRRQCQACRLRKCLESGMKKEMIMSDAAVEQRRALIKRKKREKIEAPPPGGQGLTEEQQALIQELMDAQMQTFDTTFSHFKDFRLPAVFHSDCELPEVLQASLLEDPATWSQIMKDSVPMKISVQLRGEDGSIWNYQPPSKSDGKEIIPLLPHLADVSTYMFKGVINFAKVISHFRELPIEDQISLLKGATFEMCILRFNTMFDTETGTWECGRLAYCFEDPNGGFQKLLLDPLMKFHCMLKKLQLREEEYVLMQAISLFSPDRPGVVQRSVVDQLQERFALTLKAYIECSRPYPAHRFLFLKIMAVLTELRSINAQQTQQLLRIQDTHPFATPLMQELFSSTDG
compound,measurement,setting,value
N#C/C(=C\c1ccc(-c2cc(Cl)ccc2Cl)o1)C(=O)Nc1cccc2ncccc12,"activity change, negative = inhibition",[1]; Viability,-18.8%
C=CC(N)CCC(=O)O (centres undefined),"activity, negative = cell killing",[2]; [5],-2.82%
same,"activity, negative = cell killing",[2]; [6],-18.8%
same,"activity, negative = cell killing",[2]; [7],-11.6%
same,"activity, negative = cell killing",[2]; [8],-7.65%
same,Potency,astro,inactive
C=C(Nc1ccc(OCC)cc1)Nc1ccc(OCC)cc1,"activity, negative = cell killing",[2]; [6],-18.8%
same,"activity, negative = cell killing",[2]; [8],-12.9%
same,Potency,astro,inactive
CCOC(=O)N1CCN(/[N+]([O-])=N/Oc2ccc([N+](=O)[O-])cc2[N+](=O)[O-])CC1,Potency,[1]; HiBiT,6.25 µM (active)
same,"activity change, negative = inhibition",[1]; Viability,17.2%
O=S(=O)(c1cccc2c(I)cccc12)N1CCCNCC1,"activity change, negative = inhibition",[1]; HiBiT,-4.28%
same,"activity change, negative = inhibition",[1]; Viability,-12.4%
O=[N+]([O-])c1ccc2c(c1)S(=O)(=O)C=C2,Potency,[1]; HiBiT,1.76 µM (active)
O=C(Nc1ccncc1)c1cc([N+](=O)[O-])ccc1Cl,Potency,[1]; HiBiT,15.7 µM (active)
same,"activity change, negative = inhibition",[1]; Viability,-27.4%
O=C(O)/C=C/C(O)c1ccc(Cl)cc1 (centres undefined),"activity, negative = cell killing",[2]; [5],1.63%
same,"activity, negative = cell killing",[2]; [6],7.64%
same,"activity, negative = cell killing",[2]; [7],-31.6%
same,"activity, negative = cell killing",[2]; [8],1.95%
O=C(O)[C@H](O)[C@@H](O)[C@H](O)[C@H](O)CO,"activity, negative = cell killing",[2]; [5],-3.35% and -2.21%
same,"activity, negative = cell killing",[2]; [6],-11.3% and 8.58%
same,"activity, negative = cell killing",[2]; [7],-25.5% and -7.46%
same,"activity, negative = cell killing",[2]; [8],0.0662% and -1.71%
same,outcome,[3],inactive
O=C(Nc1ccccc1)c1cc([N+](=O)[O-])ccc1Cl,max response,[4],-1.59%
N=c1ccn2c(n1)O[C@H]1[C@H](O)[C@@H](CO)O[C@H]12,"activity, negative = cell killing",[2]; [6],-31.3%
same,"activity, negative = cell killing",[2]; [8],-5.87%
OCC1O[C@H]([S-])[C@H](O)[C@@H](O)[C@@H]1O.[Au+] (some centres undefined),"activity change, negative = inhibition",[1]; Viability,-5.66%
CCN(CC)CCCCNc1ncc2cc(-c3c(Cl)cccc3Cl)c(NC(=O)NC(C)(C)C)nc2n1,Potency,JEG-3,inactive
same,Potency,OV90,7.94 µM (active)
same,Potency,PA-1,0.631 µM (active)
CC(C)NCC(O)COc1cccc2ccccc12 (centres undefined),max response,[4],2% and 7.81%
CCOC(=O)C1=C(C)NC(C)=C(C(=O)OCC)C1c1c(F)c(F)c(F)c(F)c1F,"activity change, negative = inhibition",[1]; HiBiT,-2.44%
same,"activity change, negative = inhibition",[1]; Viability,9.02%
CO[C@H]1C[C@@H]2CC[C@@H](C)[C@@](O)(O2)C(=O)C(=O)N2CCCC[C@H]2C(=O)O[C@H]([C@H](C)C[C@@H]2CC[C@@H](O)[C@H](OC)C2)CC(=O)[C@H](C)C=C(C)[C@@H](O)[C@@H](OC)C(=O)[C@H](C)C[C@H](C)/C=C/C=CC=C1C,Potency,astro,35.5 µM (active)
Cc1ccc(S(=O)(=O)/C=C/C#N)cc1,Potency,[1]; HiBiT,5.57 µM (active)
same,Potency,[1]; Viability,17.6 µM (active)
O=C1C(SCCO)=C(SCCO)C(=O)c2ccccc21,Potency,[1]; HiBiT,2.79 µM (active)
same,Potency,[1]; Viability,4.97 µM (active)
CC(C)Cc1ccc([C@H](C)C(=O)O)cc1,"activity, negative = cell killing",[2]; [5],4.71%
same,"activity, negative = cell killing",[2]; [6],0.88%
same,"activity, negative = cell killing",[2]; [7],-14%
same,"activity, negative = cell killing",[2]; [8],8.55%
